Measurements published in PubChem BioAssay (NCATS).
Inconclusive results are not listed. Activity calls are given as the source filed them. The call rests on the fitted dose curve; in most records, active means well fitted curve in the direction sought with a large enough effect; inconclusive means small, poorly fitted or top-dose-only effect, or another doubt; inactive means no such curve, though single readings can be large; an effect the other way counts as inactive or inconclusive.

Legend:
[1] = Quantitative High-Throughput drug screen in 47 multiple myeloma cell lines against the NCATS MIPE library collection: OCIMY1_PLB cell viability assay (AID 1918979); further: nearly all actives have a fitted effect of over 35% in size; further: potency means the concentration at half of the fitted maximal effect
Procedure, shortened: (§1)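 Inhibition of viability over 48 h was scored by ATP content (CellTiter-Glo) in 500-cell wells. Zero and full viability were defined by media-only and DMSO-only wells.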

[2] = Quantitative High-Throughput drug screen in 47 multiple myeloma cell lines against the NCATS MIPE library collection: L363_DSMZ cell viability assay (AID 1918984); conditions: L363 myeloma viability, CellTiter-Glo ATP luminescence, 48 h; viability (% of control): at 45.8 µM (top of the series); further: nearly all actives have a fitted effect of over 40% in size; further: potency means the concentration at half of the fitted maximal effect
Procedure, shortened: as §1

[3] = Quantitative High-Throughput drug screen in 47 multiple myeloma cell lines against the NCATS MIPE library collection: KMS34_JCRB cell viability assay (AID 1918985); further: nearly all actives have a fitted effect of over 40% in size; further: potency means the concentration at half of the fitted maximal effect
Procedure, shortened: as §1

[4] = Quantitative High-Throughput drug screen in 47 multiple myeloma cell lines against the NCATS MIPE library collection: OCIMY7_PLB cell viability assay (AID 1918987); conditions: OCI-MY7 myeloma viability, CellTiter-Glo ATP, 48 h; viability (% of DMSO): at 45.8 µM (top of the series); further: nearly all actives have a fitted effect of over 65% in size; further: potency means the concentration at half of the fitted maximal effect
Procedure, shortened: as §1

[5] = Quantitative High-Throughput drug screen in 47 multiple myeloma cell lines against the NCATS MIPE library collection: MMM1_PLB cell viability assay (AID 1918976); further: potency means the concentration at half of the fitted maximal effect; nearly all actives have a fitted effect of over 35% in size
Procedure, shortened: as §1

[6] = Quantitative High-Throughput drug screen in 47 multiple myeloma cell lines against the NCATS MIPE library collection: NCIH929_DSMZ cell viability assay (AID 1918978); further: nearly all actives have a fitted effect of over 35% in size; further: potency means the concentration at half of the fitted maximal effect
Procedure, shortened: as §1

[7] = Quantitative High-Throughput drug screen in 47 multiple myeloma cell lines against the NCATS MIPE library collection: MM1S_ATCC cell viability assay (AID 1918980); further: potency means the concentration at half of the fitted maximal effect; nearly all actives have a fitted effect of over 45% in size
Procedure, shortened: as §1

[8] = Quantitative High-Throughput drug screen in 47 multiple myeloma cell lines against the NCATS MIPE library collection: LP1_DSMZ cell viability assay (AID 1918982); further: nearly all actives have a fitted effect of over 35% in size; further: potency means the concentration at half of the fitted maximal effect
Procedure, shortened: as §1

[9] = Quantitative High-Throughput drug screen in 47 multiple myeloma cell lines against the NCATS MIPE library collection: KMS28PE_JCRB cell viability assay (AID 1918983); further: nearly all actives have a fitted effect of over 35% in size; further: potency means the concentration at half of the fitted maximal effect
Procedure, shortened: as §1

[10] = Quantitative High-Throughput drug screen in 47 multiple myeloma cell lines against the NCATS MIPE library collection: OCIMY5_PLB cell viability assay (AID 1918988); further: potency means the concentration at half of the fitted maximal effect; nearly all actives have a fitted effect of over 65% in size
Procedure, shortened: as §1

[11] = Quantitative High-Throughput drug screen in 47 multiple myeloma cell lines against the NCATS MIPE library collection: OPM1_PLB cell viability assay (AID 1918989); further: nearly all actives have a fitted effect of over 40% in size; further: potency means the concentration at half of the fitted maximal effect
Procedure, shortened: as §1

[12] = Quantitative High-Throughput drug screen in 47 multiple myeloma cell lines against the NCATS MIPE library collection: SKMM1_PLB cell viability assay (AID 1919863); conditions: SKMM1 myeloma viability, CellTiter-Glo ATP, 48 h; viability: hits give low values; further: nearly all actives have a fitted effect of over 35% in size; further: potency means the concentration at half of the fitted maximal effect
Procedure, shortened: as §1

[13] = Quantitative High-Throughput drug screen in 47 multiple myeloma cell lines against the NCATS MIPE library collection: XG6_PLB cell viability assay (AID 1919865); further: nearly all actives have a fitted effect of over 40% in size; further: potency means the concentration at half of the fitted maximal effect
Procedure, shortened: as §1

[14] = Quantitative High-Throughput drug screen in 47 multiple myeloma cell lines against the NCATS MIPE library collection: KMS26_JCRB cell viability assay (AID 1918975); further: potency means the concentration at half of the fitted maximal effect; nearly all actives have a fitted effect of over 45% in size
Procedure, shortened: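 We plated 500 myeloma cells per well, pinned in MIPE 4.0 compounds, and incubated for 48 hours at 37C. ATP was then quantified with CellTiter-Glo, with DMSO and media-only wells defining 100% and 0%.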

[15] = Quantitative High-Throughput drug screen in 47 multiple myeloma cell lines against the NCATS MIPE library collection: MM1R_ATCC cell viability assay (AID 1918981); further: nearly all actives have a fitted effect of over 35% in size; further: potency means the concentration at half of the fitted maximal effect
Procedure, shortened: as §1

[16] = Quantitative High-Throughput drug screen in 47 multiple myeloma cell lines against the NCATS MIPE library collection: U266_ATCC cell viability assay (AID 1919864); further: nearly all actives have a fitted effect of over 35% in size; further: potency means the concentration at half of the fitted maximal effect
Procedure, shortened: as §1

[17] = Quantitative High-Throughput drug screen in 47 multiple myeloma cell lines against the NCATS MIPE library collection: MOLP8_DSMZ cell viability assay (AID 1918977); further: nearly all actives have a fitted effect of over 45% in size
Procedure, shortened: as §1

O=[N+]([O-])c1ccc(Nc2ccccc2-c2ccccc2)c2nonc12
inactive: Potency [1] | Potency [3]
active: Potency [2] 16.6 µM | Potency [4] 18.7 µM

O=c1[nH]c(=O)n([C@H]2C[C@@H](O)[C@@H](CO)O2)cc1C(F)(F)F
active: Potency [5] 3.32 µM | Potency [6] 10.5 µM | Potency [7] 10.5 µM | Potency [9] 16.6 µM | Potency [4] 7.43 µM | Potency [10] 14.8 µM | Potency [12] 5.9 µM | Potency [13] 1.87 µM
inactive: Potency [8] | Potency [11]

O=C1Nc2ccc(I)cc2C1=Cc1cc(Br)c(O)c(Br)c1
active: Potency [14] 16.6 µM | Potency [10] 8.33 µM | Potency [11] 10.5 µM | Potency [12] 18.7 µM
inactive: Potency [15] | Potency [16] | Potency [13]

COc1cc(Cl)cn2c(-c3cccc(NC4CNC4)n3)cnc12
active: Potency [5] 20.9 µM | Potency [9] 20.9 µM | Potency [4] 9.35 µM | Potency [10] 13.2 µM | Potency [12] 9.35 µM | Potency [13] 2.96 µM

CCOC(=O)[C@@H](N)CCC(=O)N[C@@H](CSCc1ccccc1)C(=O)N[C@@H](C(=O)OCC)c1ccccc1
inactive: Potency [9]
active: Potency [4] 23.5 µM | Potency [13] 11.8 µM

CN1CCC[C@H]1CCO[C@](C)(c1ccccc1)c1ccc(Cl)cc1
active: Potency [6] 11.8 µM | Potency [7] 23.5 µM | Potency [9] 23.5 µM | Potency [10] 26.4 µM | Potency [11] 26.4 µM | Potency [13] 18.7 µM
inactive: Potency [17] | Potency [1] | Potency [8] | Potency [3] | viability [12] 84.5%

C#C[C@]1(O)CC[C@H]2[C@H]3CCc4cc(OC)ccc4[C@H]3CC[C@@]21C
active: Potency [5] 18.7 µM | Potency [7] 20.9 µM | Potency [11] 16.6 µM | Potency [13] 16.6 µM
inactive: Potency [1] | Potency [9] | Potency [2]

C[C@@H]1[C@H](O)[C@@H](C)C=CC=CC=CC=CC=CC=CC=C[C@H](O[C@@H]2O[C@H](C)[C@H](O)[C@H](N)[C@@H]2O)C[C@@H]2O[C@](O)(C[C@@H](O)C[C@@H](O)[C@H](O)CC[C@@H](O)C[C@@H](O)CC(=O)O[C@H]1C)C[C@H](O)[C@@H]2C(=O)O
active: Potency [7] 0.833 µM | Potency [15] 16.6 µM | Potency [3] 11.8 µM | Potency [4] 11.8 µM | Potency [10] 4.18 µM | Potency [12] 5.26 µM
inactive: Potency [6] | Potency [9] | Potency [13]

C[C@@H](O[C@H]1OCCN(Cc2n[nH]c(=O)[nH]2)[C@@H]1c1ccc(F)cc1)c1cc(C(F)(F)F)cc(C(F)(F)F)c1
active: Potency [14] 18.7 µM | Potency [8] 23.5 µM | Potency [2] 4.69 µM | Potency [3] 20.9 µM | Potency [10] 23.5 µM | Potency [11] 23.5 µM | Potency [12] 23.5 µM | Potency [13] 16.6 µM

Cc1c(C(=O)Nc2ccc(N3C[C@@H](C)O[C@@H](C)C3)nc2)cccc1-c1ccc(OC(F)(F)F)cc1
active: Potency [5] 11.8 µM | Potency [7] 14.8 µM | Potency [8] 9.35 µM | Potency [9] 13.2 µM | Potency [4] 9.35 µM | Potency [10] 20.9 µM | Potency [12] 26.4 µM | Potency [16] 5.9 µM

CC(=O)O[C@]1(C(C)=O)CC[C@H]2[C@@H]3C=C(Cl)C4=CC(=O)[C@@H]5C[C@H]5[C@]4(C)[C@@H]3CC[C@@]21C
inactive: Potency [1]
active: Potency [6] 9.35 µM | Potency [7] 7.43 µM | Potency [4] 9.35 µM | Potency [10] 23.5 µM | Potency [16] 8.33 µM | Potency [13] 4.18 µM

Cc1ccc(S(=O)(=O)OCC(=O)Nc2ccc(C(=O)O)c(O)c2)cc1
inactive: Potency [17] | Potency [8] | Potency [11] | viability [12] 102%
active: Potency [10] 18.7 µM | Potency [13] 3.72 µM

c1ccc(CNc2nc(N3CCOc4ccccc43)nc3c2CCCC3)cc1
inactive: Potency [6] | Potency [15] | Potency [9] | Potency [2] | Potency [4] | Potency [11] | Potency [16] | Potency [13]

O=C(Nc1ccccc1)Nc1ccc(-c2ccc(C(=O)[C@H]3CCC[C@H]3C(=O)O)cc2)cc1
inactive: Potency [6] | Potency [8] | Potency [3] | viability [12] 114%
active: Potency [7] 26.4 µM | Potency [10] 20.9 µM | Potency [13] 4.69 µM

CN[C@@H]1[C@@H](O)[C@@H](O[C@@H]2[C@@H](O)[C@H](O[C@H]3O[C@H](CN)[C@@H](O)[C@H](O)[C@@H]3O)[C@@H](N)C[C@@H]2NC(=O)[C@@H](O)CN)OC[C@]1(C)O
active: Potency [5] 5.26 µM
inactive: Potency [6] | Potency [1] | Potency [8] | Potency [9] | Potency [4] | Potency [11] | Potency [13]

CNc1nc(-c2ccc3c(N)n[nH]c3c2)cc(N2C[C@@H](C(=O)NC3CCCCC3)CC[C@@H]2C)n1
active: Potency [6] 1.18 µM | Potency [1] 18.7 µM | Potency [7] 16.6 µM | Potency [15] 18.7 µM | Potency [8] 2.64 µM | Potency [3] 20.9 µM | Potency [4] 0.0662 µM | Potency [11] 23.5 µM | Potency [16] 16.6 µM | Potency [13] 20.9 µM
